Screening data as filed in PubChem BioAssay.
Sampled rows, rich in hits. Any-hit rate of the full collection: about 19%.
HepG2 tox-1: kills HepG2 cells in TGF-b inhibitor counter-screen; Potency, µM (doses to about 46.1 µM), most hits filed as cytotoxic; HepG2 CAGA-GFP viability, ATP luminescence, 18 h; AID 588856; 0.76% of 410,000 active
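CellTiter-Glo luminescence gave cytotoxicity after 18 hours at 37 degrees C. The cells were HepG2 CAGA-GFP in 1% FBS DMEM, stimulated with 500 pg/mL TGF-beta after compound addition. %Activity was normalised to no-cell wells (complete cell-killing) and DMSO (no toxicity), and curves were fitted and classified.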
IL-1B inflam inh: inhibitors of inflammasome signaling (IL-1 beta secretion); 4.7% of 360,000 active; THP-1 LPS/ATP IL-1B secretion, AlphaLISA, 16 h; hits give low values; activity change, % at 57.5 µM; AID 743279; in the data active = activity change below about -50%; inconclusive = mostly about -30% to -49%
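Secreted IL-1B measured by AlphaLISA bead assay after 16 h compound exposure of THP-1 cells; compounds (final up to 57.5 uM) added 1 h before LPS (250 ng/mL) and ATP (1.25 mM) stimulation; lower signal means less secretion.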
TDP1 inh: inhibitors of human tyrosyl-DNA phosphodiesterase TDP1; Q9NUW8; recombinant TDP1, AlphaScreen DNA substrate cleavage; Potency, µM (titrated, usually from 130 µM), actives largely listed as inhibitors; 0.28% of 350,000 active; AID 485290; note: nearly all actives have a fitted effect of over 40% in size
Target sequence (Q9NUW8 whole entry, looked up): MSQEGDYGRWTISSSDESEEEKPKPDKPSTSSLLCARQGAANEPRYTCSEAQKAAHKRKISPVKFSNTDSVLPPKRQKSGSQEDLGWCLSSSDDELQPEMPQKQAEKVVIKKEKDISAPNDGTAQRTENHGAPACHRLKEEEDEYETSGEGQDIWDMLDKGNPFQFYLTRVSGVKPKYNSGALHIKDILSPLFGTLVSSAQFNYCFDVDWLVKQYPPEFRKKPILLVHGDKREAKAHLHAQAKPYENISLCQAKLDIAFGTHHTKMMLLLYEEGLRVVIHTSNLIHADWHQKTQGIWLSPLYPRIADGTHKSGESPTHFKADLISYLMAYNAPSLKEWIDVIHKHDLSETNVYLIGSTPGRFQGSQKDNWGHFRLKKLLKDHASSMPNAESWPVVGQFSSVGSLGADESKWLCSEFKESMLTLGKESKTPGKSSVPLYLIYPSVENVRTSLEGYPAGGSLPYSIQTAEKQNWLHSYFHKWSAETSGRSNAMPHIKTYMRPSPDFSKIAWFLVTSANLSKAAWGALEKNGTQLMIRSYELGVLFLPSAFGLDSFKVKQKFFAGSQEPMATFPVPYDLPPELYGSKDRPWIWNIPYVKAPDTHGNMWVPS
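Signal: AlphaScreen proximity between streptavidin donor and anti-FITC acceptor beads on intact substrate. Reaction: Tdp1 1 nM, substrate 15 nM final, 5 min RT after 15 min compound preincubation.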
DT40 TDP1 CPT: growth inhibition of DT40 Tdp1-/-;hTDP1 cells with camptothecin (screen for TDP1 inhibitors); Potency, µM (highest dose often 46.2 µM), most hits filed as inhibitors; 12% of 420,000 active; chicken DT40 Tdp1-/-;hTDP1 cells + 20 nM CPT, ATP luminescence, 48 h; AID 686979; note: nearly all actives have a fitted effect of over 55% in size
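Chicken DT40 Tdp1-/- cells complemented with human TDP1, 400 cells/well, exposed to compounds plus 20 nM camptothecin for at least 48 h at 37 C; viability read as ATP content by CellTiter-Glo luminescence.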
TGFb inhibitor: TGF-b pathway inhibition; 1.2% of 410,000 active; Potency, µM (top dose mostly 46.1 µM), hits mostly inhibitors; AID 588855; HepG2 CAGA-GFP TGF-b/SMAD3 reporter, GFP fluorescence, 18 h; TGF-beta stimulated, 500 pg/mL final; note: nearly all actives have a fitted effect of over 65% in size
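First, reporter cells (HEPG2 CAGA-GFP) rested 2 h at 37 degrees C. Next, compounds were pinned in and TGF-beta added to 500 pg/mL final. After 18 h, GFP was imaged per cell and summed per well.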
DT40 TDP1 no CPT: qHTS for Inhibitors of human tyrosyl-DNA phosphodiesterase 1 (TDP1): qHTS in cells in absence of CPT; 15% of 420,000 active; Potency, µM (top dose mostly 46.2 µM), most hits filed as inhibitors; DT40 Tdp1-/- hTDP1 cells, no CPT, ATP luminescence, 48 h; note: nearly all actives have a fitted effect of over 55% in size
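A cellular qHTS used chicken DT40 cells lacking endogenous Tdp1 but carrying stably transfected human TDP1. Compounds were applied without camptothecin, and cell growth kinetics were judged by ATP-dependent luminescence after ≥48 hr.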
TGFb CAGA inh: TGF-b pathway inhibition, cherry-pick retest; AID 720534; 63% of 1,600 active; Potency, µM (series often up to 46.1 µM), usual class: inhibitors; shares compounds with TGFb inhibitor; HepG2 CAGA-GFP TGF-b reporter, GFP fluorescence, 18 h; cells stimulated with TGF-beta, 500 pg/mL; note: nearly all actives have a fitted effect of over 65% in size
HepG2 tox-2: toxic to HepG2 cells in TGF-b counterscreen; Potency, µM (titrated, usually from 46.1 µM), usual class: inhibitors; HepG2 CAGA-GFP viability, ATP luminescence, 18 h; cells stimulated with TGF-beta, 500 pg/mL; 27% of 1,600 active; AID 720535; shares compounds with TGFb inhibitor; note: nearly all actives have a fitted effect of over 70% in size
CCL64 TGFb inh: TGF-b inhibition, CCL64 orthogonal assay | shares compounds with TGFb inhibitor | CCL64 CAGA-GFP reporter, TGF-b stimulated, GFP fluorescence, 18 h | Potency, µM (titrated, usually from 46.1 µM), most hits filed as inhibitors | 41% of 1,600 active | AID 720536; note: nearly all actives have a fitted effect of over 65% in size
COP TGFb inh: TGF-b inhibition validated with COP promoter. 3% of 1,600 active. AID 720537. shares compounds with TGFb inhibitor. Potency, µM (doses to about 46.1 µM), hits mostly inhibitors. HepG2 COP-GFP TGF-b reporter, GFP fluorescence, 18 h; cells stimulated by added recombinant TGF-beta; note: nearly all actives have a fitted effect of over 70% in size
A number is an active result. Unless noted, calls come from the whole dose curve; as a rule, active = well fitted curve in the direction sought with a large enough effect; inconclusive = small, poorly fitted or top-dose-only effect, or another doubt; inactive = no such curve, though single readings can be large; an effect the other way counts as inactive or inconclusive.

`CCOC(=O)c1c(C)[nH]c(C)c1S(=O)(=O)N1CCC(C(=O)N2CCN(c3ccc(Cl)cc3)CC2)CC1` gave HepG2 tox-1 inactive, TDP1 inh inactive, DT40 TDP1 CPT inconclusive, TGFb inhibitor inactive and DT40 TDP1 no CPT inconclusive.
Screening CC1=C(N2CC2)C(=O)C(CO)=C(N2CC2)C1=O returned HepG2 tox-1 inactive, IL-1B inflam inh -99, DT40 TDP1 CPT 0.026µM, TGFb inhibitor 0.32µM, DT40 TDP1 no CPT 0.029µM, TGFb CAGA inh 0.1µM, HepG2 tox-2 0.21µM, CCL64 TGFb inh inactive and COP TGFb inh inactive.
CC(=O)OC[C@]12CCC(C)=C[C@H]1O[C@@H]1[C@H](O)[C@@H](OC(C)=O)[C@@]2(C)[C@]12CO2 was read as HepG2 tox-1 inactive, IL-1B inflam inh -106, DT40 TDP1 CPT 0.021µM, TGFb inhibitor inactive, DT40 TDP1 no CPT 0.016µM, TGFb CAGA inh 0.037µM, HepG2 tox-2 0.15µM, CCL64 TGFb inh 0.037µM and COP TGFb inh inactive.
CC(C)(C)[C@]1(O)C[C@@H]2OC(=O)CC23C(=O)O[C@@H]2OC(=O)[C@H](O)C231 (stereo partly drawn) was read as TDP1 inh inactive.
CCC1(OC(=O)CN)C(=O)OCc2c1cc1n(c2=O)Cc2cc3ccccc3nc2-1 (stereo not drawn) was read as HepG2 tox-1 inactive, IL-1B inflam inh -98, TDP1 inh inactive, DT40 TDP1 CPT 0.16µM, TGFb inhibitor 2.2µM, DT40 TDP1 no CPT 0.065µM, TGFb CAGA inh 1.2µM, HepG2 tox-2 0.58µM, CCL64 TGFb inh 2.3µM and COP TGFb inh inactive.
For CC(=NCCc1c[nH]c2ccccc12)c1c(O)n(Cc2ccccc2)c(=O)[nH]c1=O the results were HepG2 tox-1 inactive, IL-1B inflam inh inconclusive, TDP1 inh inactive, DT40 TDP1 CPT 7.3µM, TGFb inhibitor 11µM, DT40 TDP1 no CPT 8.2µM, TGFb CAGA inh 21µM, HepG2 tox-2 inactive, CCL64 TGFb inh inconclusive and COP TGFb inh inactive.
`Cc1nc2n(c(=O)c1CCN1CCC(c3noc4cc(F)ccc34)CC1)CCCC2` gave HepG2 tox-1 inactive, IL-1B inflam inh inactive, TDP1 inh inactive, DT40 TDP1 CPT inconclusive, TGFb inhibitor inconclusive and DT40 TDP1 no CPT inconclusive.
`CC1=CC2OC3CC4OC(=O)C=CC=CC(C(C)O)OCC(O)C(C)CC(=O)OCC2(CC1O)C4(C)C31CO1` (stereo not drawn) gave HepG2 tox-1 inactive, IL-1B inflam inh -116, DT40 TDP1 CPT 0.013µM, TGFb inhibitor inactive, DT40 TDP1 no CPT 0.021µM, TGFb CAGA inh 0.041µM, CCL64 TGFb inh 0.029µM and COP TGFb inh inactive.
Screening CC(C)c1ccc(N2C(=O)NC(=O)/C(=C\C=C\c3ccco3)C2=O)cc1 returned HepG2 tox-1 inactive, IL-1B inflam inh -100, TDP1 inh inactive, DT40 TDP1 CPT inconclusive, TGFb inhibitor 10µM, DT40 TDP1 no CPT inconclusive, TGFb CAGA inh 4.1µM, HepG2 tox-2 7.3µM, CCL64 TGFb inh 5.8µM and COP TGFb inh inactive.
`Cc1noc(C)c1CSCC(=O)Nc1ccc(C#N)c(Cl)c1` gave HepG2 tox-1 inactive, IL-1B inflam inh inactive, TDP1 inh inactive, DT40 TDP1 CPT inconclusive, TGFb inhibitor inactive and DT40 TDP1 no CPT inconclusive.
`Cc1[nH]nc2ccc(-c3cncc(OC[C@@H](N)Cc4c[nH]c5ccccc45)c3)cc12` gave HepG2 tox-1 inactive, IL-1B inflam inh -104, DT40 TDP1 CPT 0.58µM, TGFb inhibitor 1µM, DT40 TDP1 no CPT 0.58µM, TGFb CAGA inh 1.6µM, HepG2 tox-2 1.3µM, CCL64 TGFb inh inactive and COP TGFb inh inactive.
`CC1=CC2OC3CC4OC(=O)C=CC=CC(=O)OCCC(C)C(O)C(=O)OCC2(CC1O)C4(C)C31CO1` (stereo not drawn) gave HepG2 tox-1 inactive, IL-1B inflam inh -98, DT40 TDP1 CPT 0.15µM, TGFb inhibitor inactive, DT40 TDP1 no CPT 0.16µM, TGFb CAGA inh 0.012µM, CCL64 TGFb inh 0.0046µM and COP TGFb inh inactive.
Screening COc1ccc(S(=O)(=O)N2c3ccc(F)cc3CCC2C)cc1 (stereo not drawn) returned HepG2 tox-1 inactive, IL-1B inflam inh inactive, DT40 TDP1 CPT 0.92µM, TGFb inhibitor 6.3µM, DT40 TDP1 no CPT 0.58µM, TGFb CAGA inh 4.1µM, HepG2 tox-2 inactive, CCL64 TGFb inh 5.8µM and COP TGFb inh inactive.
Clc1ccc(C2=CCC[C@H]3CC[C@@H]2N3)cn1 was read as TDP1 inh inactive, DT40 TDP1 CPT inactive and DT40 TDP1 no CPT inactive.
Screening S=c1nc(-c2ccccc2)n(-c2ccccc2)[nH]1 returned HepG2 tox-1 inactive, IL-1B inflam inh inactive, DT40 TDP1 CPT inconclusive, TGFb inhibitor inactive and DT40 TDP1 no CPT inactive.
Screening Oc1ccccc1-[n+]1c(-c2ccccc2)cc(-c2ccccc2)c(O)c1-c1ccccc1 returned HepG2 tox-1 inactive, IL-1B inflam inh inactive, TDP1 inh inactive, DT40 TDP1 CPT inconclusive, TGFb inhibitor 11µM, DT40 TDP1 no CPT inconclusive, TGFb CAGA inh inconclusive, HepG2 tox-2 inconclusive, CCL64 TGFb inh 23µM and COP TGFb inh inactive.
For CSC(=S)NCc1c[nH]c2ccccc12 the results were TDP1 inh inactive.
